Inconclusive results are not listed. Activity calls are given as the source filed them. Calls follow the shape of the dose curve; as a rule, active = well fitted inhibition curve with a large enough effect; inconclusive = small, poorly fitted or top-dose-only effect; inactive = flat fitted curve, though single readings scatter.
Experiments:
Experiment in all cases: qHTS profiling for inhibitors of Plasmodium falciparum proliferation (AID 504749); also: nearly all actives have a fitted effect of over 60% in size
Settings in all cases: P. falciparum in erythrocytes, SYBR Green DNA, 72 h; series mostly up to 28.7 µM
CP201 = test system: CP201
Method in brief: (§1)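 Fluorescence of SYBR Green-bound parasite DNA, read at 485/535 nm, served as the growth measure. Infected erythrocytes were cultured with compound 72 h; artemisinin (0.29 uM) and DMSO wells defined the normalization range.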

CP215 = test system: CP215
Method in brief: as §1

CP250 = test system: CP250
Method in brief: as §1

CP256 = test system: CP256
Method in brief: as §1

CP260 = test system: CP260
Method in brief: as §1

CP297 = test system: CP297
Method in brief: as §1

CP315 = test system: CP315
Method in brief: as §1

CP325 = test system: CP325
Method in brief: as §1

CP329 = test system: CP329
Method in brief: as §1

CP335 = test system: CP335
Method in brief: as §1

DIV14 = test system: DIV14
Method in brief: as §1

DIV17 = test system: DIV17
Method in brief: as §1

FAB9 = test system: FAB9
Method in brief: as §1

ICS = test system: ICS
Method in brief: as §1

JCK = test system: JCK
Method in brief: as §1

P93_24 = test system: P93_24
Method in brief: as §1

PC15 = test system: PC15
Method in brief: as §1

PC26 = test system: PC26
Method in brief: as §1

PC49 = test system: PC49
Method in brief: as §1

TAB109 = test system: TAB109
Method in brief: as §1

Measured: Potency
Potency is read from the fitted curve at half-maximal effect.

CC12C=CC(=O)C=C1[C@@H](F)CC1C2C(O)CC2(C)C1CC[C@]2(O)C(=O)CO (stereo not given in full)
inactive: all assays above

COC(c1ccccc1)(c1ccccc1)C(Oc1nc(C)cc(C)n1)C(=O)O (stereo not given)
inactive: all assays above

CC1CCC(C(C)C)C(O)C1 (stereo not given)
inactive: all assays above

C=CCn1c(=O)n(C2OC(CO)C(O)C2O)c2nc(N)[nH]c(=O)c21 (stereo not given)
inactive: all assays above

O=C1CC[C@H](C(=O)N[C@@H]2C[C@H]2c2ccccc2)N1
inactive: all assays above

CCCCC/C(C=O)=C/c1ccccc1
inactive: all assays above

O=[N+]([O-])O[C@H]1CO[C@H]2[C@@H]1OC[C@H]2O
inactive: all assays above

CNC1C(O)C(OC2C(N)CC(N)C(OC3OC(CN)=CCC3N)C2O)OCC1(C)O (stereo not given)
inactive: all assays above

CC(O)C(N)C(=O)O (stereo not given)
inactive: all assays above

Cc1ccc(Nc2ncccc2C(=O)O)cc1C
inactive: all assays above

CCN(CC)C(=O)Nc1ccc(OC[C@H](O)CNC(C)(C)C)c(C(C)=O)c1
inactive: all assays above

COc1cccc2c1C(=O)c1c(O)c3c(c(O)c1C2=O)C[C@@](O)(C(=O)CO)C[C@@H]3OC1CC(N)C(O)C(C)O1 (stereo not given in full)
active: CP201 3790 nM | CP215 3790 nM | CP250 2510 nM | CP256 2240 nM | CP260 708 nM | CP297 1900 nM | CP315 6750 nM | CP325 3790 nM | CP329 1900 nM | CP335 1200 nM | DIV14 1690 nM | DIV17 1690 nM | FAB9 3160 nM | ICS 631 nM | JCK 12600 nM | P93_24 2000 nM | PC15 2000 nM | PC26 4780 nM | PC49 5620 nM | TAB109 2000 nM

Cc1ccc(S(=O)(=O)NC(=O)NC(C)Cc2ccccc2)cc1 (stereo not given)
inactive: all assays above

NC(C(=O)O)c1ccc(O)cc1 (stereo not given)
inactive: all assays above

CCCC[C@H](O)c1ccccc1
inactive: all assays above

CC(=O)NC[C@@H]1CN(c2ccc(N3CCOCC3)c(F)c2)C(=O)O1
inactive: all assays above

C=CC1CN2CCC1CC2[C@@H](O)c1ccnc2ccc(OC)cc12 (stereo not given in full)
active: CP201 1070 nM | CP215 478 nM | CP250 891 nM | CP256 891 nM | CP260 355 nM | CP297 757 nM | CP315 953 nM | CP325 478 nM | CP329 953 nM | CP335 338 nM | DIV14 213 nM | DIV17 135 nM | FAB9 79.4 nM | ICS 89.1 nM | JCK 2000 nM | P93_24 398 nM | PC15 89.1 nM | PC26 239 nM | PC49 282 nM | TAB109 112 nM

CC(O)C1CCC2C3CCC4CC(O)CCC4(C)C3CCC12C (stereo not given)
inactive: all assays above

CC1(C)OC[C@@H]2O[C@@]3(C(=O)O)OC(C)(C)O[C@@H]3[C@@H]2O1
inactive: all assays above

CCCCCCCCCCCCCCCC(=O)OCC(COP(=O)(O)OCC[N+](C)(C)C)OC(=O)CCCCCCCCCCCCCCC (stereo not given)
inactive: all assays above

CC(c1ncncc1F)[C@](O)(Cn1cncn1)c1ccc(F)cc1F (stereo not given in full)
inactive: all assays above

CCC(C(=O)O)C1OC(C(C)C(O)C(C)C(=O)C(CC)C2OC3(C=CC(O)C4(CCC(C)(C5CCC(O)(CC)C(C)O5)O4)O3)C(C)CC2C)C(C)CC1C (stereo not given)
active: CP201 95.3 nM | CP215 60.1 nM | CP250 199 nM | CP256 199 nM | CP260 112 nM | CP297 135 nM | CP315 33.8 nM | CP325 84.9 nM | CP329 95.3 nM | CP335 42.6 nM | DIV14 95.3 nM | DIV17 75.7 nM | FAB9 282 nM | ICS 89.1 nM | JCK 199 nM | P93_24 178 nM | PC15 158 nM | PC26 75.7 nM | PC49 251 nM | TAB109 112 nM

CO/N=C(/C(=O)N[C@@H]1C(=O)N2C(C(=O)O)=C(CSc3nc(C)c(CC(=O)O)s3)CS[C@H]12)c1csc(N)n1
inactive: all assays above

From PubChem BioAssay (NCATS)
